Screening data (PubChem)
CYP2C19 inh = human CYP2C19 inhibition. P33261. CYP2C19 Supersomes, luciferin-H EGE luminescence, 30 min. inhibition, % at 5 µM. 21% of 96,000 active. AID 778;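 active = CYP2C19 inhibition above a set limit at 5 µM in the primary screen, cut at about 50% in these data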
CYP2C19 activ = increases human CYP2C19 enzyme activity | activation factor at 5 µM | recombinant CYP2C19, luciferin-H EGE luminescence; hits give high values; 0 = fully inhibited enzyme, 1 = untreated enzyme | P33261 | 96,000 tested, under 10 active | AID 1025;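 active = activation factor of at least 2 at 5 µM in the primary screen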
sEH inhibitor = inhibitors of human soluble epoxide hydrolase; P34913; recombinant human sEH enzymatic activity assay; inhibition, % at 2 µM; 0.34% of 91,000 active; in the data active = inhibition above about 80%
Target sequence (P34913 whole entry, looked up): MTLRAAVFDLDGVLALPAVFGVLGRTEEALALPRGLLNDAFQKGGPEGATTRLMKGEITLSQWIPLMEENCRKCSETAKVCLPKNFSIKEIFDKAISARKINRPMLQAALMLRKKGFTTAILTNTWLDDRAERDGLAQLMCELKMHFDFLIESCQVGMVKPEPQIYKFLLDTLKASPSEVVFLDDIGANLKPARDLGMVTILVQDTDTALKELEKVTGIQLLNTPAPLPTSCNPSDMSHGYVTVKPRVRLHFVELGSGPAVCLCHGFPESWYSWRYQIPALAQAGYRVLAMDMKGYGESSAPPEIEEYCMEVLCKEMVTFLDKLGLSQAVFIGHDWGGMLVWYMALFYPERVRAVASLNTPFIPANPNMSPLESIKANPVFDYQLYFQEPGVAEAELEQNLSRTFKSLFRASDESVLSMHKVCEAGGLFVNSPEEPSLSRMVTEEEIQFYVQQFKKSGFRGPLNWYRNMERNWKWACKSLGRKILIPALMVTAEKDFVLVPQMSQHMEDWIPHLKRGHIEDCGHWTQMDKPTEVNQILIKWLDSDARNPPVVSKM
CYP2C9 inhib = inhibitors of human CYP2C9. P11712. CYP2C9 Supersomes, luciferin-H conversion, luminescence. inhibition, % at 5 µM. 20% of 96,000 active. AID 777;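 active = blocking of liver enzyme CYP2C9 beyond about 50% at 5 µM, limit read from the data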
CYP2C9 act = activators of human CYP2C9 | P11712 | recombinant CYP2C9, luciferin-H conversion, luminescence; hits give high values; factor 1 = untreated enzyme, 0 = blocked | activation factor at 5 µM | 1.4% of 96,000 active;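 active = activation factor of 2 or more for CYP2C9 at a 5 µM dose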
sEH activator = increases human soluble epoxide hydrolase activity; P34913; activation, % at 2 µM; purified human sEH enzymatic activity, activator screen; 0.04% of 91,000 active; in the data active = activation above about 37%
A number is an active result; . = inactive; / = not tested or not shown. Sampled rows, rich in hits. Any-hit rate of the full collection: about 27%.

SMILES | CYP2C19 inh | CYP2C19 activ | sEH inhibitor | CYP2C9 inhib | CYP2C9 act | sEH activator
Cc1cccc(OCC2=NS(=O)(=O)c3ccccc3N2)c1 | . | . | . | 51 | . | .
CCCCOC(=O)C(C)c1c(C)[nH]c(=S)[nH]c1=O (stereo unspecified) | . | . | . | . | . | .
O=C(Nc1nc2ccccc2[nH]1)c1ccc(Cl)c(S(=O)(=O)N2CCCC2)c1 | . | . | . | . | . | .
O=C(c1cccs1)N1CCCC(c2ccccc2)C1 (stereo unspecified) | 85 | . | . | 53 | . | .
CCC1S/C(=N/C(=O)NC2CCCCC2)NC1=O (stereo unspecified) | / | / | . | / | / | .
COC(=O)c1cccc(NC(=O)C2COc3ccccc3O2)c1 (stereo unspecified) | 67.1 | . | . | 60.0 | . | .
COc1ccc(Cl)cc1NC(=O)CSc1nnc(Cc2cccn2C)n1-c1ccc(F)cc1 | . | . | / | . | . | /
Cc1ccc(N2CC(C(=O)Nc3cccc(F)c3)CC2=O)cc1 (stereo unspecified) | 55 | . | / | 56 | . | /
Cn1nc(C(=O)NC2CCCCC2)c2ccccc2c1=O | . | . | / | . | . | /
CCOC(=O)c1ccc(CNC(=O)c2n[nH]c(=O)c3ccccc23)o1 | . | . | / | . | . | /
O=C(NC(=S)N1CCN(c2c(Cl)cccc2[N+](=O)[O-])CC1)c1cccs1 | . | . | . | 78 | . | .
COc1ccc(S(=O)(=O)NC(C)C(=O)Nc2ccccc2F)cc1 (stereo unspecified) | . | . | / | . | . | /
COc1ccc(CN(C(=O)c2ccc3c(c2)OCCO3)C(C(=O)NC2CCCCC2)c2ccc3ncccc3c2)cc1 (stereo unspecified) | 62 | . | . | . | . | .
CCn1c(=O)cc(SCC(=O)Nc2ccc3c(c2)OCO3)c2ccccc21 | 71 | . | . | . | . | .
COc1ccc(Cl)cc1NC(=S)N1CCN(C(=O)c2ccco2)CC1 | . | . | . | . | 2 | .
CCCCn1cnc2cc(NCc3ccncc3)ccc21 | 56 | . | . | 62 | . | .
CN(C)S(=O)(=O)Nc1ccc(Br)cc1F | . | . | . | . | . | .
CC1CN(CCC(=O)Nc2ccc3c(c2)CCC3)CC(C)O1 (stereo unspecified) | 52 | . | . | . | . | .
COc1cccc(CNC(=O)CCS(=O)(=O)c2cccc3nonc23)c1 | . | . | / | . | . | /
O=C(Nc1cccc(Br)c1)c1ccn[nH]1 | . | . | / | . | . | /
COc1ccc(OCC(=O)Nc2cc(-c3nn(C)c(=O)c4ccccc34)ccc2OC)cc1 | . | . | . | . | . | .
O=C(O)c1cccc(S(=O)(=O)N2CCCC2)c1 | . | . | . | . | . | .
CCOc1ccccc1NC(=O)C1CCN(c2ccc(S(=O)(=O)N3CCCC3)cc2)CC1 | . | . | . | 54 | . | .
CCn1c2ccccc2c2nnc(SCC(N)=O)nc21 | . | . | . | . | . | .
CCCC(=O)Nc1ccc(S(=O)(=O)N2CCOCC2)cc1 | / | / | . | / | / | .
SMILES | CYP2C19 inh | CYP2C19 activ | sEH inhibitor | CYP2C9 inhib | CYP2C9 act | sEH activator
CCn1c(SCc2ccc(C(=O)OC)o2)nc2sc3c(c2c1=O)CCCC3 | . | . | . | . | . | .
Cc1ccc(S(=O)(=O)N2CCN(S(=O)(=O)N(C)C)CC2)c(C)c1 | . | . | . | . | . | .
CCNC(=O)c1sc(-c2ccccc2)nc1C | 56 | . | / | . | . | /
CCOC(=O)c1cc2sccc2n1CC(=O)O | . | . | . | . | . | .
CCOC(=O)c1c2c(c(=S)n(-c3ccccc3)c1N)CCC2 | 60 | . | . | 54 | . | .
CN1CCN(C(=O)c2ccc(N(Cc3ccccc3Cl)S(C)(=O)=O)cc2)CC1 | . | . | . | . | . | .
Cc1ccc(S(=O)(=O)N2CCN(S(=O)(=O)N3CCCCC3)CC2)c(C)c1 | . | . | . | . | . | .
COCCNC(=O)CN(c1ccccc1OC)S(C)(=O)=O | . | . | . | . | . | .
c1ccc(Cn2nnnc2C(c2ccccn2)N2CCN(c3ccccc3)CC2)cc1 (stereo unspecified) | 61.3 | . | . | . | . | .
COc1ccccc1OCCCn1c(=O)oc2ccc(C)cc21 | 55.6 | . | . | . | . | .
Cc1cc(C)n(-c2nnc(C)n2NS(=O)(=O)c2ccc(F)cc2)n1 | . | . | . | . | . | .
CC1Cc2nc(SCC(=O)Nc3ccc(F)cc3F)n(C)c(=O)c2S1 (stereo unspecified) | . | . | . | 52.7 | . | .
COc1ccc(-n2c(SCC(=O)N3CCOCC3)nc(O)c(Cc3ccccc3)c2=O)cc1 | . | . | . | . | . | .
CC1CN(C(=O)N(C)C)CCN1C(=O)N(C)C (stereo unspecified) | . | . | / | . | . | /
O=C(Nc1ccc(F)cc1F)c1sccc1SCc1cccc(C(F)(F)F)c1 | . | . | . | 58 | . | .
O=C(CN(Cc1ccco1)C(=O)CNS(=O)(=O)c1ccccc1)NCc1ccc(F)cc1 | 61 | . | / | 62 | . | /
CSc1nc(C)cc(NC(N)=O)n1 | . | . | . | . | . | .
COc1ccccc1C(=O)NCc1ccc2c(c1)OCO2 | 95.1 | . | / | 52.3 | . | /
COC(=O)c1cc(S(=O)(=O)N2CCOCC2)c(N2CCOCC2)cc1N1CCOCC1 | . | . | / | 76 | . | /
CCOC(=O)N1CCN(C(=O)COc2ccccc2OC)CC1 | . | . | . | . | . | .
O=C(NC1c2ccccc2-c2ccccc21)N1CCOCC1 | . | . | / | . | . | /
CN1C2=NCCN2C(=O)c2ccccc21 | . | . | . | . | . | .
Clc1ccccc1OCc1nnc(-c2ccccc2Br)o1 | . | . | / | . | 2.1 | /
COC(=O)C1=C(C)N(C)C(C)=C(C(=O)OC)C1c1ccc(C(=O)OC)cc1 | 97 | . | . | 92 | . | .
Cc1cccc(C(=O)O/N=C(\N)Cc2ccc([N+](=O)[O-])cc2)c1 | 84.2 | . | . | . | . | .
SMILES | CYP2C19 inh | CYP2C19 activ | sEH inhibitor | CYP2C9 inhib | CYP2C9 act | sEH activator
COc1ccc(N(C)C(=O)c2cnc(N3CCN(c4ncccn4)CC3)c3ccccc23)cc1 | 79 | . | . | 69 | . | .
CC(C)c1ccccc1N=C1SCCN1C1CCS(=O)(=O)C1 (stereo unspecified) | 58.3 | . | . | . | . | .
Cc1ccc(NC(=O)CSc2nnc(-c3cnccn3)n2-c2ccccc2)cc1 | . | . | . | . | . | .
COc1ccc(N2C(=O)CC(N3CCN(C4CCc5ccccc5C4)CC3)C2=O)cc1 (stereo unspecified) | . | . | . | . | . | .
Cn1nc(C(C)(C)C)cc1C(=O)Nc1nc2c(s1)C(=O)CC(C)(C)C2 | . | . | . | . | . | .
CCCC(=O)NCCSC | . | . | / | . | . | /
